The values that follow come from PubChem BioAssay (Tox21).

Each structure is given as a SMILES string. Inconclusive results are not listed. Entries that show only a call come without a potency. Activity calls are given as the source filed them. The call rests on the fitted dose curve; in most records, active means well fitted cell-killing curve with a large enough effect in the repeat runs; inconclusive means weak or mixed curves, or effect the other way; inactive means no such curve, though single readings can be large or run the other way.
Potency means the concentration at half of the fitted maximal effect.

The assay is described as follows: qHTS assay to identify small molecule antagonists of the progesterone receptor (PR) signaling pathway - cell viability counter screen (AID 1346798). Further: nearly all actives have a fitted effect of over 50% in size. The settings on record: PR-UAS-bla HEK293T viability, CellTiter-Glo luminescence, 16 h; series mostly up to 92.4 µM. Summed up:
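Viability was determined by ATP-based luminescence (CellTiter-Glo) in PR-UAS-bla HEK293T cells cultured in 2% charcoal-stripped serum and incubated 16 hr with compounds under R5020 stimulation.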
(In qHTS, concentration-response curves come from the screen itself.)
In the case of `CCC(N)(CO)CO`, the Potency entry is “inactive”.

Regarding `COc1cc(-c2nc(NC(=O)c3cc4cc(C)cc(C)c4n3CC(=O)O)sc2CCC2CCCCC2)c(OC)cc1Cl`, the Potency is 14.1 µM (active).

Turning to `O=C(OCC1CO1)C1CCCCC1C(=O)OCC1CO1` (stereo unspecified), the Potency result is “inactive”.

For `CSc1ccc(/C=C2/C(C)=C(CC(=O)O)c3cc(F)ccc32)cc1`, the Potency result is “inactive”.

Consider `O=C1C=CC(=O)N1c1ccc(Cc2ccc(N3C(=O)C=CC3=O)cc2)cc1`, for which the Potency entry is “inactive”.

For the molecule `CN(C)[C@@H]1C(=O)C(C(N)=O)=C(O)[C@@]2(O)C(=O)C3=C(O)c4c(O)cccc4C[C@H]3C[C@@H]12`, the Potency entry was “inactive”.

Consider `Cc1nc(-c2ccc3c(c2)CCN(CCC2CCC(NC(=O)/C=C/c4ccc(F)cc4)CC2)CC3)no1` (stereo unspecified), for which the Potency result was “inactive”.

For the molecule `CC(C)n1nc(-c2cc3cc(O)ccc3[nH]2)c2c(N)ncnc21`, the Potency entry was “inactive”.

Regarding `Fc1ccc([C@@H]2CCNC[C@H]2COc2ccc3c(c2)OCO3)cc1`, the Potency result was “inactive”.

For `O=[N+]([O-])c1cc(Cl)c(Cl)c(Cl)c1Cl`, the Potency entry was “inactive”.

Take `CCCCCCCCn1sc(Cl)c(Cl)c1=O`: the Potency result is “inactive”.

Regarding `O=C(Oc1ccccc1)c1ccccc1C(=O)Oc1ccccc1`, the Potency result is “inactive”.

In the case of `O=C1c2ccccc2Cc2ccccc21`, the Potency result is “inactive”.

On to `CCC(CN)=C(c1ccccc1)c1ccccc1`, for which the Potency result was “inactive”.

For the molecule `O=c1[nH]cnc2nc[nH]c12`, the Potency entry was “inactive”.

Turning to `Nc1cc(C(F)(F)F)ccc1S`, the Potency was 13.3 µM (active).

As to `C[C@@H](NCCCc1cccc(C(F)(F)F)c1)c1cccc2ccccc12`, the Potency is 26.6 µM (active).

As to `Oc1cccc2cc3cccc(O)c3c(O)c12`, the Potency result is “inactive”.

Turning to `O=C(O)c1c(Cl)cccc1Cl`, the Potency entry was “inactive”.

In the case of `CCCCCCCC(=O)[O-].CCCCCCCC(=O)[O-].[Zn+2]`, the Potency entry is “inactive”.

In the case of `Cc1oc(-c2ccccc2)nc1CCC(=O)c1ccc(CC2SC(=O)NC2=O)cc1` (stereo unspecified), the Potency result is “inactive”.

Regarding `COc1c(C)c2c(c(O)c1C/C=C(\C)CCC(=O)O)C(=O)OC2`, the Potency was 0.119 µM (active).

`CC(C)(C)CC(C)(C)c1ccc(OCCOCC[N+](C)(C)Cc2ccccc2)cc1`: the Potency is 54.4 µM (active).

On to `CCC(C)(C)C1CCCCC1OC(C)=O` (stereo unspecified), for which the Potency result is “inactive”.

In the case of `Cn1cc(C(=O)[C@@H]2CCc3nc[nH]c3C2)c2ccccc21`, the Potency is 23.7 µM (active).

With `CSc1ccc(C(=O)c2[nH]c(=O)[nH]c2C)cc1`, the Potency result is “inactive”.

Regarding `C[n+]1ccn(Cc2ccccc2)c1`, the Potency result was “inactive”.

Consider `CC(NN)c1ccccc1` (stereo unspecified), for which the activity change, negative = cytotoxicity was 0.118% [at 18.9 µM] (inactive).

As for `NNc1nc(-c2ccc([N+](=O)[O-])cc2)cs1`, the Potency entry was “inactive”.

`COc1ccc(C(=O)/C(Br)=C\C(=O)O)cc1`: the Potency entry was “inactive”.

For the molecule `CC(C)=CCOc1ccc(/C=C/C(=O)c2ccc(OCC=C(C)C)cc2OCC(=O)O)cc1`, the Potency result was “inactive”.

Consider `Cc1cccc(CN2CCN(C(c3ccccc3)c3ccc(Cl)cc3)CC2)c1` (stereo unspecified), for which the Potency result is “inactive”.

For `N#CSc1ccc(N)c([N+](=O)[O-])c1`, the Potency entry was “inactive”.

As for `O=C(c1ccc(F)cc1)C1CCN(CCn2c(=O)[nH]c3ccccc3c2=O)CC1`, the Potency entry was “inactive”.

For `CCCCCCCCCCCCCCCC[N+](C)(C)CCN(Cc1ccc(OC)cc1)c1ncccn1`, the Potency was 29.8 µM (active).

Turning to `O=C(O)c1cc(O)c2c(c1)C(=O)c1cccc(O)c1C2=O`, the Potency entry was “inactive”.
